This note sets out measurements from PubChem BioAssay AID1779 (Sanford-Burnham Center for Chemical Genomics, 2009).

Molecules are shown by their SMILES. About 160 (0.055%) of roughly 290,000 compounds were called active. This is one part of a sample in which actives are shown more often than they occur. Values without a mark were called inactive. Rule as the data show it: active = inhibition above about 50%; inactive = the rest.

The target in the experiment is Tyrosine-protein phosphatase non-receptor type 22 (Homo sapiens) (UniProt Q9Y2R2). Briefly: inhibitors of LYP phosphatase, biochemical, fluorescence intensity, uHTS (AID 1779).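 Also: plate controls were vehicle with enzyme for no effect and no enzyme for full effect.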 Conditions: recombinant LYP phosphatase, at 11.5 µM, stronger effect = higher value.
Tyrosine-protein phosphatase non-receptor type 22 (Homo sapiens), sequence (Q9Y2R2 whole entry, looked up): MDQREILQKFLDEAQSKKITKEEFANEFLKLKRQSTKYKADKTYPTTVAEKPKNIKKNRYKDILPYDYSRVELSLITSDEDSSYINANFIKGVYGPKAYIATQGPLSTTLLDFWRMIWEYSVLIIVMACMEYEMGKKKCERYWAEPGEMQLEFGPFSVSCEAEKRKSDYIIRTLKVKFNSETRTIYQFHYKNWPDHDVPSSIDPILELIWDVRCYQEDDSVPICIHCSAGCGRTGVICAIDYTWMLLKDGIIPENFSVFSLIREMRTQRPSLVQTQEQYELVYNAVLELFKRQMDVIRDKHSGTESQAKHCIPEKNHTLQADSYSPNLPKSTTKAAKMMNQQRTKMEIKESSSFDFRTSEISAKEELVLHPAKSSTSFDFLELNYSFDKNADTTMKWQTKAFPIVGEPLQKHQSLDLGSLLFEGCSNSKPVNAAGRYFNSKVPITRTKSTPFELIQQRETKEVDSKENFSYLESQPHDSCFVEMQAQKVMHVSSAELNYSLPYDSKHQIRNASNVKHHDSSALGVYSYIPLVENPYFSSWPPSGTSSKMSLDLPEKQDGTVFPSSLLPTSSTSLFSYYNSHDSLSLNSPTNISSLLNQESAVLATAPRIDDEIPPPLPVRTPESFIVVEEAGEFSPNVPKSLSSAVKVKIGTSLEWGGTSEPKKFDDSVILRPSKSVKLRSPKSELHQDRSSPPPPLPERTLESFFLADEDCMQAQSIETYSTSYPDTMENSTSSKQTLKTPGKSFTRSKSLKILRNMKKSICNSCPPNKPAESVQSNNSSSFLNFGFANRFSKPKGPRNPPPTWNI
With `CCOC(=O)c1c(-c2ccc(C)cc2)csc1NC(=O)c1cccc(N2C(=O)CCC2=O)c1`, the inhibition was 1%.
In the case of `C#CCOc1ccc(/C=N/NC(=O)c2cccnc2)cc1OCC` it was 1.2%.
In the case of `CC(Oc1ccc([N+](=O)[O-])cc1Cl)C(=O)Nc1ccc(C(N)=O)cc1` (stereo not given) it was -5.5%; in that of `Nc1nonc1-n1nnc(C(=O)N/N=C/c2ccoc2)c1CSc1ccc(Cl)cc1`, -6.9%; in that of `COc1cc(/C=C(\C#N)C(=O)Nc2cccc(C(=O)O)c2)ccc1OCc1ccc(Cl)cc1`, 15%.
Consider `COc1ccc2c(OC)cc(=O)n(C)c2c1`, for which the inhibition was 59.6% (active).
For `CCOC(=O)c1ccc(NC(=O)c2nn(CC)cc2Br)cc1`, the inhibition is -4.5%.
In the case of `Cc1ccc(C)c(CN2C(=O)COc3ccc(C(=O)c4ccccc4C(=O)O)cc32)c1`, the inhibition was 57.9% (active).
With `COc1ccc(C(CC(=O)N2CCCCC2)c2c(OC)cc(OC)c3ccc(=O)oc23)cc1` (stereo not given), the inhibition is -2.3%.
For the compound `CC(=O)c1ccc2noc(-c3cccc(C)c3)c2c1`, the inhibition was 8.5%.
The same measure for `Cn1c(=O)c2ncn(CC(=O)N/N=C/c3ccco3)c2n(C)c1=O`: -9.9%; for `O=C(Cc1cccs1)N1CCN(c2ccc([N+](=O)[O-])cc2)CC1`: 70% (active); for `COc1ccccc1CC(NC(C)=O)C(=O)NC1CCN(C(=O)Nc2ccc(F)cc2)CC1` (stereo not given): -8%.
Regarding `CC(O)CNc1nc2c(c(=O)n(Cc3ccc(Cl)c(Cl)c3)c(=O)n2C)n1C` (stereo not given), the inhibition is -3.6%.
In the case of `O=C(Cc1ccc(Cl)cc1Cl)NC1CCCCCC1` it was -4.7%; in that of `CCCN1C(=O)COc2ccc(C(=O)c3ccccc3C(=O)O)cc21`, -4.6%; in that of `S=C(NCc1ccccc1Cl)NC1CCCC1`, -7.7%.
Turning to `CCSc1nnc(NC(=O)C2CCCCC2)s1`, the inhibition was -4.2%.
As to `O=C(NCc1ccccc1)c1ccc2ccccc2n1`, the inhibition is -6.3%.
In the case of `COc1ccc2cc(C(C)c3nc4ccccc4c(=O)n3N)ccc2c1` (stereo not given) it was 4.5%; in that of `COc1cc(SC#N)ccc1N=Cc1c(C)[nH]n(-c2ccc(C)c(C)c2)c1=O`, -5.7%.
In the case of `Cc1nn(C)c(C(=O)N/N=C/c2cccnc2)c1Cl` it was -2.8%; in that of `CCN(CCO)Cc1csc2ccc(C(C)(C)C)cc12`, 52.5% (active); in that of `CCN(CC)CCCNC(=O)Cn1ncn2cccc2c1=O`, -3.9%.
In the case of `Cc1c(C(=O)O)sc2nc(/C=C/c3cccc(O)c3)[nH]c(=O)c12` it was -5.3%; in that of `Cc1c(C)n(C(=O)CN2CCN(c3ccccn3)CC2)c2ccccc12`, 5.2%.
Take `O=C(O)C1CC=CCC1C(=O)Nc1ccc(F)c(F)c1` (stereo not given): the inhibition was 6.1%.
The same measure for `O=C1C=C(NCc2ccccc2)CCC1`: -5.3%; for `CC(=O)N1CCc2c(sc3c2c(=O)n(-c2ccccc2)c(=O)n3CC(=O)NCC2CCCO2)C1` (stereo not given): -11%.
`Cc1ccc2c(c1)N(C(=O)CCC(=O)NCc1cccc(Cl)c1)CC(C)O2` (stereo not given): the inhibition is -4%.
On to `O=C(O)CC/C(=N/NC(=O)c1cn(-c2ccccc2)nc1-c1ccccc1)C(=O)O`, for which the inhibition was -3.5%.
The same measure for `CCCOC(=O)c1c(-c2ccc(C)cc2C)csc1NC(=O)C1C2CCC(O2)C1C(=O)O` (stereo not given): 66.6% (active); for `CCC(C)NCCOCCOc1ccc(Cl)c(C)c1C` (stereo not given): 76.9% (active).
Consider `Cc1ccc(CNC(=O)CN2CCN(c3ccc(F)cc3)CC2)cc1`, for which the inhibition is 1.2%.
The same measure for `Brc1ccc(C2Nc3cccc4cccc(c34)N2)o1`: 80.6% (active); for `C=CCN(CC=C)C(=S)NC(=O)/C=C/c1ccccc1`: 2.6%; for `O=C(NCCCN1CCCC1=O)c1cccs1`: 2.8%.
The same measure for `CCNc1nc(N)nc(-c2cc(Cl)ccc2OC)n1`: -2.6%; for `COc1ccc(Cc2nnc(NC(=O)c3ccccc3F)s2)cc1`: -0.8%.
In the case of `COc1ccc(C(=O)n2ncc(C#N)c2N)cc1`, the inhibition was -0.2%.
The same measure for `CC(C)CC1=NN(C(=O)c2ccco2)C(O)(C(F)(F)F)C1` (stereo not given): -6.1%; for `Cc1cccc(NC(=S)N=Nc2c(O)n(CN3CCOCC3)c3ccccc23)c1C`: -4.1%.
Take `Cc1ccc(-n2ccc(=O)c(C(=O)Nc3ccc(S(=O)(=O)Nc4onc(C)c4C)cc3)n2)cc1`: the inhibition was 2.8%.
In the case of `Cc1cc(NC(=O)c2cc(-c3ccc(C)s3)nc3ccccc23)no1` it was -4.3%.
In the case of `Cc1cc(C(=O)NCCCN2CCCC2=O)cs1` it was 75.4% (active); in that of `COc1ccc(S(=O)(=O)N2CCc3ccccc32)cc1C(=O)OCc1c(C)noc1C`, 1%.
The same measure for `COc1ccc(C2CC(=O)OC3=C2C(=O)CC(C)(C)C3)c(OC)c1` (stereo not given): -2.3%.
Consider `O=C(c1ccccc1)N1CCN(C(=O)c2cccnc2)CC1`, for which the inhibition is -0.5%.
In the case of `Cc1ccc2[nH]c(=O)cc(C(=O)OCC(=O)c3ccc(F)cc3)c2c1` it was 1.2%.
Consider `O=C(Nc1nccs1)c1ccc(S(=O)(=O)NCc2cccs2)cc1`, for which the inhibition is 84.4% (active).
In the case of `Cc1nn(Cc2ccc(Cl)cc2)c(C)c1NC(=O)CSc1n[nH]c(C)c1[N+](=O)[O-]` it was -3.2%; in that of `COc1cc(/C=N/NC(=O)c2ccc(O)cc2)ccc1OCC(=O)Nc1cccc([N+](=O)[O-])c1`, -5.1%; in that of `CC1=NN(C(=O)c2ccc(Cn3ccc([N+](=O)[O-])n3)cc2)C(O)(C(F)(F)F)C1` (stereo not given), 63.4% (active).
The same measure for `CCOc1cc(/C=C(\C#N)C(=O)Nc2cccc(C(=O)O)c2)ccc1OCc1ccccc1Cl`: -2.4%; for `CC(C)CC(=O)Nc1ccc(C(=O)CN2CCN(c3ccc(O)cc3)CC2)cc1`: -9.4%.
With `Cc1ccc2[nH]c(=O)cc(C(=O)OCC(=O)c3ccccc3)c2c1`, the inhibition was 70.6% (active).
Take `Cc1cnc2cc(Cl)c(Cl)cc2n1`: the inhibition was -3.4%.
For `CCOC(=O)c1c(NC(=O)COc2ncnc3ccccc23)sc(C)c1C`, the inhibition is 3.4%.
Turning to `COc1ccc(Cl)cc1NC(=S)N1CCCC1`, the inhibition was -2%.
In the case of `CN(C)S(=O)(=O)N1CCc2ccc(NC(=O)C3CCCO3)cc2C1` (stereo not given) it was -10.7%.

One may read the inhibition as the relative decrease from the control value, in per cent.
